Compound activity (PubChem BioAssay)
CYP2C19 activ: activators of human cytochrome P450 2C19; 96,000 tested, under 10 active; activation factor at 5 µM; AID 1025; P33261; recombinant CYP2C19, luciferin-H EGE luminescence; hits give high values; 0 = fully inhibited enzyme, 1 = untreated enzyme;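 active = activation factor of at least 2 at 5 µM in the primary screen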
CYP2C9 activ: increases human cytochrome P450 2C9 activity; AID 1024; 96,000 tested, 1.4% active; recombinant CYP2C9, luciferin-H conversion, luminescence; hits give high values; factor 1 = untreated enzyme, 0 = blocked; activation factor at 5 µM;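 active = activation factor of 2 or more for CYP2C9 at a 5 µM dose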
Target sequence (P11712 whole entry, looked up): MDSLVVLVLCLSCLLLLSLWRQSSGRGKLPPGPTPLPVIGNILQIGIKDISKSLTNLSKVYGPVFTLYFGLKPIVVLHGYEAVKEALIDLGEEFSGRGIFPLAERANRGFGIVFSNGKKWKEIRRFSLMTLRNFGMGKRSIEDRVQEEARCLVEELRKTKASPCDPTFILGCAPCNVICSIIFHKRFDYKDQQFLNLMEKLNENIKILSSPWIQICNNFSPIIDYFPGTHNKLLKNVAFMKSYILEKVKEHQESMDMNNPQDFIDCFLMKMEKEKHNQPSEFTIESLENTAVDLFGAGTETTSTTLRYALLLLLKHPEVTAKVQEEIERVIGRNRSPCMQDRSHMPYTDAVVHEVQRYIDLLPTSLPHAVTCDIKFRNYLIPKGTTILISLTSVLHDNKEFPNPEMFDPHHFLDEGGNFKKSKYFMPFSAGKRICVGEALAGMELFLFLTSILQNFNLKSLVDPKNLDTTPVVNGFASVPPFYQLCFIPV
CD11b adhes enh: enhancers of human CD11b/CD18 binding to fibrinogen | AID 1499 | K562 CD11b/CD18 adhesion to fibrinogen, ATPlite luminescence | activation, % at 10 µM | P05107+P11215 | 93,000 tested, 0.07% active;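 active = 10 µM primary screen giving 50% or more activity, confirmed by 40% or more on retest at that dose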
CYP2C9 inh: inhibitors of human CYP2C9 | P11712 | CYP2C9 Supersomes, luciferin-H conversion, luminescence | 96,000 tested, 20% active | inhibition, % at 5 µM;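 active = blocking of liver enzyme CYP2C9 beyond about 50% at 5 µM, limit read from the data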
CD11b adhes inh: blocks human CD11b/CD18 adhesion to fibrinogen; K562 CD11b/CD18 adhesion to fibrinogen, ATPlite luminescence; Mn2+ added to activate the integrin; AID 1497; inhibition, % at 10 µM; 93,000 tested, 0.54% active;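 active = primary inhibition of 50% or more at 10 µM, then 40% or more on retest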
CYP2C19 inhib: human CYP2C19 inhibition | P33261 | CYP2C19 Supersomes, luciferin-H EGE luminescence, 30 min | inhibition, % at 5 µM | 96,000 tested, 21% active | AID 778;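 active = CYP2C19 inhibition above a set limit at 5 µM in the primary screen, cut at about 50% in these data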
Large screens that a line does not name were inactive. Compounds with a hit are over-represented: about 28% of the library has one in this group of screens.

Cc1nc(NC(C)c2ccccc2)c2oc3ccccc3c2n1 (stereo unspecified)	CYP2C9 inh 60.9
Cc1nnc(SCc2cnc(-c3ccc(C(C)C)cc3)s2)n1C	CD11b adhes inh 70
CC(=O)c1cc(C#N)c(SCc2ccncc2)nc1C	CYP2C9 inh 93.1, CYP2C19 inhib 97.0
COCCn1c(COc2ccc(C)cc2)nc2ccccc21	CYP2C19 inhib 65.0
O=C(Nc1ccc2ccccc2c1)c1cnccn1	CYP2C19 inhib 56
O=C(COC(=O)CCCNC(=O)c1ccc(Cl)cc1)NCc1ccccc1Cl	CYP2C9 inh 70, CYP2C19 inhib 56
CCCSc1nc(N2CCCC2)c2c(c1C#N)CC(C)(C)OC2	CYP2C9 inh 94, CYP2C19 inhib 57
C=CCn1c(CCNC(=O)c2cccs2)nnc1SCC(=O)Nc1cccc(Cl)c1C	none
Cc1cc2c3c(c1)C1(C(=O)N3C(C)(C)CC2C)C(C#N)=C(N)Oc2cc(O)ccc21 (stereo unspecified)	CYP2C9 inh 89.7, CYP2C19 inhib 79.0
CC1CC(C)CN(C(=O)c2ccc3c(c2NCCO)C(=O)c2ccccc2C3=O)C1 (stereo unspecified)	CYP2C9 inh 94.6, CYP2C19 inhib 93.6
CCCN(CC(=O)c1cc(C)n(C)c1C)S(=O)(=O)c1cccc(C(F)(F)F)c1	CYP2C19 inhib 76
O=C(CN(C(=O)c1ccccc1Cl)C1CCCCC1)Nc1ccc(Cl)c([N+](=O)[O-])c1	CYP2C9 inh 75 (no result: CD11b adhes enh, CD11b adhes inh)
NC(=O)c1ccccc1NC(=O)CS(=O)(=O)Cc1ccccc1	none
CCC(C(=O)NCc1ccco1)N(C(=O)CNS(=O)(=O)c1ccccc1)C1CCCCC1 (stereo unspecified)	CYP2C19 inhib 71
COc1ccc(S(=O)(=O)N2CCC(C(=O)Nc3c(F)cccc3F)CC2)cc1	none
Cc1cccc(C(=O)Nc2nc(C)c(C(=O)Nc3ccc4c(c3)CCC4)s2)c1	CYP2C9 inh 58 (no result: CD11b adhes enh, CD11b adhes inh)
O=C(NCCN1CCN(C(=O)c2cccs2)CC1)c1cccs1	none
COc1cc(C(=S)N2CCOCC2)cc(OC)c1OS(=O)(=O)c1ccc(NC(C)=O)cc1	CYP2C19 inhib 58
CCC(=O)OCc1c(C(F)(F)F)nn(C)c1Sc1ccc(F)cc1	CYP2C19 inhib 61 (no result: CD11b adhes enh, CD11b adhes inh)
O=C(COC(=O)c1ccco1)NCc1cccs1	none
COc1ccc(C(=O)N2CCN(S(=O)(=O)N3CCOCC3)CC2)cc1OC	none
Cn1c(=O)[nH]c(=O)c2c1nc(SCC(O)CO)n2Cc1ccccc1Cl (stereo unspecified)	none
O=C(CSc1nc2ccccc2s1)N1CCOCC1	CYP2C19 inhib 78.3
O=C(/C=C/c1ccc(F)cc1)c1ccccc1Br	none (no result: CYP2C19 activ, CYP2C9 activ, CYP2C9 inh, CYP2C19 inhib)
CC(c1ccco1)N(Cc1ccco1)C(=O)Nc1ccccc1 (stereo unspecified)	none
CCN(CC)c1ccc(C2C(C(=O)OC(C)C)C(=O)CC(C)(O)C2C(=O)OC(C)C)cc1 (stereo unspecified)	none
CN1OC(COC(=O)c2ccc(Cl)cc2Cl)CC1c1ccccc1 (stereo unspecified)	none (no result: CD11b adhes enh, CD11b adhes inh)
CCOc1ccc(C2c3cc(OC)c(OC)cc3CC(=O)N2c2ccc(OC)cc2)cc1 (stereo unspecified)	none
O=C(CCn1c(=O)c2ccccc2n(CC(=O)NC2CCCC2)c1=O)NCCc1ccc(Cl)cc1	CYP2C9 inh 69.0, CYP2C19 inhib 54.7
CCN1CCN(C(=O)c2cc3cc4cc(OC)ccc4nc3s2)CC1	none
CCC(c1c(C)[nH]oc1=O)c1c(C)[nH]oc1=O	none
CCc1ccc(/C=C2/SC(=S)N(CC(=O)Nc3nc4ccccc4s3)C2=O)cc1	CYP2C9 inh 53.1 (no result: CD11b adhes enh, CD11b adhes inh)
C/C(=N\NC(=O)c1ccccc1O)C1C(=O)c2ccccc2C1=O	CYP2C9 inh 90.2
Cc1cc(C(F)F)n2ncc(C(=O)NCCc3ccccc3Cl)c2n1	CYP2C19 inhib 74
CC(CN1CCOCC1)OC(=O)c1cccc(Br)c1 (stereo unspecified)	CYP2C19 inhib 60
O=c1[nH][nH]c(C(F)(F)F)c1C=NCc1ccc(Cl)cc1	CYP2C19 inhib 58.1
Cc1ncc(S(=O)(=O)c2ccccc2)c(-c2ccc(Cl)cc2Cl)n1	CYP2C19 inhib 73.3
O=C(COc1cccc(OC(F)F)c1)Nc1ccc(SC(F)F)cc1	CYP2C19 inhib 81.3
O=C(CN1C(=O)CSC1=O)Nc1ccc(N2CCOCC2)cc1	none
CCOC(=O)C1CCN(C(=O)CN(c2cccc(OC)c2)S(=O)(=O)c2ccccc2)CC1	none
Cc1nc2ncnn2c(C)c1CCC(=O)N1CC(C)CC(C)C1 (stereo unspecified)	none
Cc1ccc(-c2nc3cc(NS(=O)(=O)c4ccc(C)cc4)ccc3o2)cc1	CYP2C9 inh 99.9, CYP2C19 inhib 98.7
CCOC(=O)C(Oc1ccc(=O)[nH]n1)C(C)=O (stereo unspecified)	none
CC1(C)C2CCC1(C)C(OC(=O)CSc1nc(N)cc(=O)[nH]1)C2 (stereo unspecified)	none
CCCN(CCC)C(=O)Cn1ccc(=N)c2ccccc21	none
CCOC(=O)Cc1cc(=O)[nH]c(/N=C(\N)Nc2ccc(C)cc2C)n1	none
Cc1nc(CCNC(=O)Cc2ccc(F)cc2)cs1	none
COCCNC(=O)CN(C(=O)CCC(=O)Nc1cc(C)on1)c1cccc(C)c1C	CYP2C19 inhib 57
O=C(c1ccc2ccccc2n1)N1CCN(c2ccccc2)CC1	none
CC1CCC(C(C)C)C(OC(=O)COC(=O)c2cccn2C)C1 (stereo unspecified)	CYP2C9 inh 80, CYP2C19 inhib 91
O=C(CSc1nncc2ccccc12)N1CCOCC1	none
COc1cccc(CNc2cccc3cccnc23)c1O	CYP2C9 activ 2.2, CYP2C19 inhib 81
CS(=O)(=O)Nc1cccc(C(=O)CC2(O)C(=O)Nc3ccc(Br)cc32)c1 (stereo unspecified)	none
CC(C)C(c1nnnn1C1CCCCC1)N1CCN(c2ncccn2)CC1 (stereo unspecified)	CYP2C9 inh 60
COCCCNc1nc2c(c(=O)[nH]c(=O)n2C)n1CCCc1ccccc1	CYP2C19 inhib 70.2
CCSc1nc(C)cc(Oc2ccc(=O)n(C)n2)n1	none
O=C1CCC2(C(=O)O)Sc3ccccc3N12 (stereo unspecified)	none
COc1ccc(-c2c(C)n([O-])c3c([n+]2=O)CCC3)cc1OC	none
COc1ccc(CSc2nnc(SCc3ccc([N+](=O)[O-])cc3)s2)cc1	none
CCOc1ccc(-c2nc(-c3ccc(OC)cc3)no2)cc1OCC	none
O=C(NC12CC3CC(CC(C3)C1)C2)c1cncc(O)c1	none
c1ccc(-c2cn3c4c(sc3n2)CCCC4)cc1	CYP2C19 inhib 57.0
Nc1nnc(CC(c2ccccc2)c2ccccc2)s1	CYP2C19 inhib 85.3
